Screening results as filed in PubChem.
Most compounds without a hit are left out; they make up all but 11% or so of the library.
IMPase Li inh: IMPase inhibition in cells with lithium potentiation | CHO-M1 cells, IP1 TR-FRET (IP-One), carbachol + lithium | Potency, µM (highest dose often 59.4 µM), for the others: at the top dose activity, negative = IMPase inhibition, most hits filed as inhibitors | actives 0.35% (n = 210,000) | AID 1457; active means well fitted curve in the direction sought with a large enough effect; inconclusive means small, poorly fitted or top-dose-only effect, or another doubt; inactive means no such curve, though single readings can be large; an effect the other way counts as inactive or inconclusive;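 further: IP1 builds up when IMPase is blocked and the TR-FRET signal falls; potency means the concentration at half of the fitted maximal effect; plate controls were basal vehicle for no effect and high inhibitor control for full effect; nearly all actives have a fitted effect of over 50% in size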
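Test compounds were applied to CHO-M1 cells previously cultured for 16–30 h at 2000 per well. A small lithium amount accompanied them; after 30 min at 37C, IP1 was quantified by TR-FRET.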
IMPase inh: IMPase inhibition in cells; P97697; CHO-M1 cells, IP1 accumulation, HTRF TR-FRET ratio; inhibition (IP1 accumulation), % at 46.1 µM; 120,000 tested, under 10 active; active means well fitted curve in the direction sought with a large enough effect in the signal ratio, not every such curve was filed as active; inconclusive means small, poorly fitted or top-dose-only effect, or a change in a side signal; inactive means no such curve, though single readings can be large or run the other way; the % refers to the signal ratio;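 further: cells stimulated with carbachol in lithium chloride buffer; plate controls were DMSO basal wells for no effect and reference inhibitor wells for full effect; higher means more IMPase inhibition seen as more IP1 and lower FRET ratio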
Target sequence (P97697 whole entry, looked up): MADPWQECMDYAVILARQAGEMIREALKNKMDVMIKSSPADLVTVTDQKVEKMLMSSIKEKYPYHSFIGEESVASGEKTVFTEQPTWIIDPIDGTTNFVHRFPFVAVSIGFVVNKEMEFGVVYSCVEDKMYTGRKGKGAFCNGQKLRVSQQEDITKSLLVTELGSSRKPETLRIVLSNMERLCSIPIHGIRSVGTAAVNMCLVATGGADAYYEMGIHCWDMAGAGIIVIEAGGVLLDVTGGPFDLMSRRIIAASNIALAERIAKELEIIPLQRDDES
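Carbachol-driven Gq signalling in CHO-M1 cells (2000/well) generates IP1. Compounds that block IMPase raise IP1 and so reduce the FRET signal from Eu-anti-IP1 and d2-IP1 after a 10 min room-temperature lysis.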
PNC inhibitor: inhibitors of perinucleolar compartment assembly. PC3M PTB-GFP, PNC prevalence imaging, 16 h; stronger effect = lower value. activity change (PNC), negative = inhibition, % at 10 µM. actives 3.1% (n = 140,000). AID 2417;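 active means readout at or below -70, meaning at least 70% loss of cells showing the perinucleolar compartment, a nuclear body marking cancer cells; inconclusive means readout between -30 and a set limit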;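 further: plate controls were DMSO wells for no effect and camptothecin positive control wells for full effect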
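Compounds are pinned in duplicate onto adhered PC3M cells stably expressing GFP-tagged PTB and incubated 16 h at 37 C. Cells are then fixed, nuclei stained with Hoechst, and PNC-positive cells counted.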
ALDH1A1 inh: ALDH1A1 (human) enzyme inhibition; P00352; AID 1030; actives 7.3% (n = 220,000); Potency, µM (titrated, usually from 75.3 µM), for inactives: at the top dose activity, negative = inhibition, usual class: inhibitors; Purified ALDH1A1, NADH fluorescence, propionaldehyde substrate;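 further: potency means the concentration at half of the fitted maximal effect; plate controls were no enzyme wells and a reference inhibitor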
HPGD inh: HPGD (human) dehydrogenase inhibition; purified HPGD, NADH fluorescence kinetic, PGE2 substrate; actives 4.3% (n = 150,000); AID 894; Potency, µM, inactives show at the top dose activity change, negative = inhibition, most hits filed as inhibitors; P15428; further: potency means the concentration at half of the fitted maximal effect
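NADH formation kinetics: reaction with 30 uM PGE2 and 1 mM NAD+ (final), 20 nM enzyme, Tris-HCl pH 8 with Tween 20, after 15 min compound preincubation at room temperature. Fluorescence change, last versus first of five reads.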
NPSR antagonist: neuropeptide S receptor (human) antagonism, cAMP; actives 1% (n = 220,000); CHO-NPSR cells, cAMP TR-FRET, antagonist mode; AID 1461; Potency, µM (top dose mostly 38.3 µM), without a hit: top-dose activity change, negative = inhibition, hits mostly inhibitors; Q6W5P4; active means well fitted curve in the direction sought with a large enough effect; inconclusive means small, poorly fitted or top-dose-only effect, or another doubt; inactive means no such curve, though single readings can be large; an effect the other way counts as inactive or inconclusive; further: potency means the concentration at half of the fitted maximal effect; nearly all actives have a fitted effect of over 50% in size
Target sequence (Q6W5P4 whole entry, looked up): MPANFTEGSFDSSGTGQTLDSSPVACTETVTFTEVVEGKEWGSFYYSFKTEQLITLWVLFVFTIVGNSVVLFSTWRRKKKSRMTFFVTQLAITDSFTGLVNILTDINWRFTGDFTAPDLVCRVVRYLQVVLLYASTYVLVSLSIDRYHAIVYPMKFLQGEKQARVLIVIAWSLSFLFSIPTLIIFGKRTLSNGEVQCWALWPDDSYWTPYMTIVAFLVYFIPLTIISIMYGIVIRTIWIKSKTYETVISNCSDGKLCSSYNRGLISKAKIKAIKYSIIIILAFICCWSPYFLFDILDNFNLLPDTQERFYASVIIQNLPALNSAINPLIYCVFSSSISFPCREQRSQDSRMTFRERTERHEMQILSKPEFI
* hit, by the source's call; ? = inconclusive; · = not tested or not shown; ! = not active in a repeat; [ ] = dose if it differs, or a comment. Unless noted, the call rests on the fitted dose curve; in most records, active means well fitted inhibition curve with a large enough effect (not every such curve was filed as active); inconclusive means small, poorly fitted or top-dose-only effect, or another doubt; inactive means no such curve, though single readings can be large or run the other way. Unless noted, on the % scale 0 is the no-effect control and ±100 the full control effect.

SMILES	IMPase Li inh	IMPase inh	PNC inhibitor	ALDH1A1 inh	HPGD inh	NPSR antagonist
O=C(CCCOc1ccc(Cl)cc1Cl)Nc1ccncc1	22%[38.3 µM]	-9	11	?	14µM*	-9%[46.1 µM]
C=CCn1c(SCC(=O)NC(=O)NCc2ccco2)nc2sc(CC)cc2c1=O	-5%[38.3 µM]	-13	32	?	-14%	-16%[46.1 µM]
Cc1ccc(O)c(N=CC2=C(O)c3ccccc3C2=O)c1	10µM*	?	?	?	?	?
Cc1ccc(/C=C2\CCCC3=C2NC(=S)NC3c2ccc(C)cc2)cc1 (stereo not drawn)	1%	·	-22	?	32µM*	-10%
Oc1ccc(Nc2nc(-c3ccc4ccccc4c3)cs2)cc1	61%[38.3 µM]	6	?	?	?	?
CCCCC[C@H](O)/C=C/[C@@H]1[C@@H](CC(=O)CCCCC(=O)O)[C@@H](O)C[C@H]1O	-3%	·	·	-1%	-7%	·
C=CCn1c(=NC(=O)C2COc3ccccc3O2)sc2cc(S(N)(=O)=O)ccc21 (stereo not drawn)	-17%	·	17	?	-10%	1%
CCC1CCCCN1C(=O)CSc1nnc(-c2ccco2)o1 (stereo not drawn)	10%	?	-14	20µM*	-4%	-22%[46.1 µM]
COc1ccc(S(=O)(=O)Nc2cc(C)c(O)cc2C(C)C)cc1	5%	-1	-20	-8%	-18%	-14%[46.1 µM]
CC(C)c1ccc(C(=O)NC(=S)NCc2cccnc2)cc1	10%	·	?	28µM*	-13%	4%
COc1ccc(CCN2C(=S)N(C)C(=O)C2CC(=O)Nc2ccc(OC)cc2)cc1 (stereo not drawn)	7%	·	·	4.5µM*	·	43%
O=C1c2ccccc2S(=O)(=O)N1CC1CC(c2ccccc2Cl)=NO1 (stereo not drawn)	1%	·	14	13µM*	14µM*	-14%
Cc1ccc(S(=O)(=O)/N=C(\c2ccccc2)N(C)S(=O)(=O)c2ccccc2)cc1	7%	·	-12	?	-9%	-7%
COC(=O)CSc1ccc2nnc(-c3ccc(OC)c(OC)c3)n2n1	6%	-2	-17	1%	?	9%
Cc1cccc(Nc2cc(C)c3c(O)cccc3n2)c1C	16%	·	44	-1%	-26%	-25%
COc1ccccc1Cn1c(=S)[nH]c2cc(C(=O)NCCN3CCOCC3)ccc2c1=O	·	?	?	20µM*	·	-28%[46.1 µM]
COc1cc(C=O)c(Br)cc1OCC(=O)NCCc1ccccc1	1%	·	·	-6%	·	-13%
CCC(=O)Nc1ccccc1Sc1ncnc2scc(-c3ccccc3)c12	10%	·	6	-2%	-19%	5%
FC(F)Oc1ccc(NC(=S)Nc2ccc3cn[nH]c3c2)cc1	·	·	·	?	·	12%
O=C1C=C(c2cccs2)CC(c2cccs2)C1n1cnc([N+](=O)[O-])c1 (stereo not drawn)	1%[38.3 µM]	2	21	28µM*	-15%	?
O=C(Oc1ccccc1-c1csnn1)c1cccs1	0%	·	·	18µM*	·	-3%
COc1ccccc1-n1cnnc1SCC(=O)Nc1ncc(Cl)cc1Cl	-4%[38.3 µM]	5	?	4.5µM*	-4%	-7%[46.1 µM]
COC(=O)c1sccc1NS(=O)(=O)c1ccc(OC)cc1	4%[38.3 µM]	8	13	-3%	20µM*	1%[46.1 µM]
O=C(NCc1ccncc1)c1ccc(Br)o1	-2%[38.3 µM]	9	5	3.5µM*	-11%	6%[46.1 µM]
Oc1[nH]c2ccccc2c1N=NC(=S)NCC1CCCO1 (stereo not drawn)	-3%	4	?	11%	?	-26%
SMILES	IMPase Li inh	IMPase inh	PNC inhibitor	ALDH1A1 inh	HPGD inh	NPSR antagonist
COc1ccc(C2c3sc(=O)[nH]c3SC3C(=O)N(c4ccccc4)C(=O)C32)cc1 (stereo not drawn)	21%[38.3 µM]	4	?	22µM*	-6%	-27%[46.1 µM]
Cc1cccc(OC(=O)c2ccncc2)c1C	3%	·	·	10%	·	7%
Cc1ccc(-c2csc(=Nc3cccnc3)n2CCCN2CCCC2=O)cc1C	3%	·	153	7.9µM*	-11%	14%
COc1ccc(NS(=O)(=O)c2cccc(NC(=O)c3ccc(S(=O)(=O)N4CCCCCC4)cc3)c2)cc1	11%	·	-112*	?	-13%	-18%
Cc1ccn2cc(CCNC(=O)COc3ccccc3)nc2c1	·	·	·	·	·	15%
COc1ccc(NS(=O)(=O)c2ccc3c(c2)n(C)c(=O)n3C)cc1	16%[38.3 µM]	-3	-10	-10%	16µM*	-17%[46.1 µM]
c1ccc(-c2nn3c(C4CCCCC4)nnc3s2)cc1	9%[38.3 µM]	5	-20	?	-17%	-14%[46.1 µM]
CCC(=O)Nc1ccc(NC(=O)CSc2nc3cc4c(cc3cc2C)CCC4)cc1	1%[38.3 µM]	8	-20	11µM*	-21%	-10%[46.1 µM]
Cn1nc(-c2ccc(N3CCN(CCO)CC3)c([N+](=O)[O-])c2)c2ccccc2c1=O	5%	·	·	4.5µM*	·	-10%
C/C(N)=C(/C#N)C(=O)CSc1nc2ccccc2c(=O)n1CCCO	-8%	·	?	?	-6%	6%
O=C(O)c1cc(=O)c2ccc(Cl)cc2[nH]1	25%	2	·	-2%	28µM*!	-13%[46.1 µM]
COc1ccc([N+](=O)[O-])c2c(=O)ccoc12	-4%	·	?	14%	-2%	5%
Cc1nc(SCC(=O)c2cc3ccccc3oc2=O)c(C#N)c(-c2ccccc2)c1C(=O)Nc1ccccc1	-9%	-2	8	-19%	-15%	-14%
CCCCNC(=O)/C=C1\Sc2ccccc2NC1=O	1%	·	35	14%	18µM*	1%
Cc1ccc(Cl)cc1N1CCN(C(=O)C2CCN(S(=O)(=O)c3c(C)nn(C)c3C)CC2)CC1	3%[38.3 µM]	10	?	-1%	-11%	-25%[46.1 µM]
CCN(CC)CCN(Cc1cc2cc3c(cc2[nH]c1=O)OCO3)C(=S)NCC1CCCO1 (stereo not drawn)	11%	·	·	?	·	14%
CCC(=O)c1ccc(OCCn2cnc3ccccc32)cc1	18%	·	·	-9%	·	3%
Cc1ccc(C(=O)NCCN2CCOCC2)cc1	7%	2	30	4%	-11%	16%
CCCC(c1nnnn1C(C)(C)CC)N(Cc1ccco1)Cc1cc2ccc(OC)cc2[nH]c1=O (stereo not drawn)	41%[38.3 µM]	12	-28	32µM*	-21%	?
COc1ccccc1-n1cnnc1SCC(=O)Nc1cccc(S(=O)(=O)N2CCCCC2)c1	14%	·	?	0.63µM*	-12%	10%
Cc1ccc(CSCC(=O)Nc2ccc3c(c2)OCO3)cc1	38%[38.3 µM]	6	-3	7.9µM*	-26%	-26%[46.1 µM]
COc1ccc(/C=N\NC(=O)c2nn(C)cc2Cl)cc1CN1CCOCC1	9%	·	?	?	?	-6%
Cc1[nH]c2ccccc2c1C(=O)CSc1nc2ccccc2c(=O)n1-c1ccccc1F	-3%	·	·	0.56µM*	·	-22%
Cc1ccc(-c2ccc(CCC(=O)O)n2NC(=O)c2ccc([N+](=O)[O-])cc2)cc1	-5%	·	·	-14%	·	-7%
